Drawing on PubChem BioAssay AID818 (SRMLSC, 2007), this text covers viability for five compounds.

The structures appear in SMILES notation. Screen size: about 140,000 compounds; about 2,100 (1.5%) were called active.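 The calls were made as follows: active = viability at or under a set limit, the compound median less 4 SD (cut at about 6% in these data); inactive = the rest.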 Shown is part of a subset that was picked to be rich in actives.

The nature of the test: primary screen for suppressors of beta-catenin knockout HCT116 cell growth, colon tumor, human (AID 818).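 Also: 0% = Hyamine 1622 control at 20 µM and 100% = untreated cell control.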 Conditions: CellTiter-Glo, 60 h, at 10 µM, stronger effect = lower value. In general terms: ATP-based viability assays read luminescence as a measure of living cells.
For orientation: viability means a read-out of living cells in per cent, often relative to untreated cells. Turning to `CN(C)c1ccc(/C=C2\CC3C4CC=C5CC(O)CCC5(C)C4CCC3(C)C2=O)cc1` (stereo not given), the viability is 2.09% (active).

Consider `C[N+]1(C)CCOC(O)(c2ccc(-c3ccc(C4(O)C[N+](C)(C)CCO4)cc3)cc2)C1` (stereo not given), for which the viability is 79.5% (inactive).

In the case of `Cc1ccc2c(c1)=C/C(=C\c1c(O)[nH]c(=O)[nH]c1=O)C(=O)N=2`, the viability is 82.4% (inactive).

Regarding `Cc1nn(Cc2ccccc2Cl)c(Cl)c1C(=O)OC(C(=O)NC(N)=O)C(C)C` (stereo not given), the viability was 83% (inactive).

For `Cc1cccc(OP(=O)(Oc2cccc(C)c2)OC(c2ccccc2)C(F)(F)F)c1` (stereo not given), the viability is 66.6% (inactive).
